Test results taken from PubChem BioAssay (NCATS).
Inconclusive results are not listed. Calls of active or inactive are those of the source. Unless noted, the call rests on the fitted dose curve; in most records, active means well fitted curve in either direction with a large enough effect (not every such curve was filed as active); inconclusive means small, poorly fitted or top-dose-only effect, or another doubt; inactive means flat fitted curve, though single readings scatter.

Tests used:
[1] = molecular target: Lysosomal acid glucosylceramidase (Homo sapiens) (UniProt P04062); assay: Glucocerebrosidase-p2 (AID 348; in the data active means potency below about 10 µM; further: potency means the concentration at half of the fitted maximal effect); settings: purified GBA, blue fluorogenic substrate, 40 min
Outline: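 Compounds titrated from 0.6 nM upwards against 0.2 nM enzyme in pH 5.9 citric acid/KH2PO4, taurocholate, tween-20; blue fluorogenic substrate 80 uM, 40 min room temperature, stopped and read Ex 365/Em 440 for AC50.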

[2] = AP1 Signaling Pathway (AID 357); settings: ME-180 AP-1-bla reporter, EGF-induced, beta-lactamase ratio, 5 h; at 7.69 µM (top of the series) unless noted;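 further: ME-180 reporter cells stimulated with EGF at its EC50 level; on the % scale 0 is the no-effect control and ±100 the full control effect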
Outline: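 Modulation of EGF-driven AP-1 transcription was assessed with a beta-lactamase reporter in ME-180 cells. Compound and EC50 EGF were co-incubated 5 hours at 37 °C before 2.5-hour CCF4 loading at room temperature and dual-emission reading.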

[3] = molecular target: Cytochrome P450 1A2 (Homo sapiens) (UniProt P05177); assay: p450-cyp1a2 (AID 410; calls by dose curve; further: potency means the concentration at half of the fitted maximal effect;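 on activity change, negative = inhibition: -100% = full effect of reference inhibitor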); settings: recombinant CYP1A2, luciferin-ME demethylation, luminescence; series mostly up to 57 µM
Outline: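 Human CYP1A2 (20nM) demethylated Luciferin-ME at its Km (100uM) in 100mM KPO4. After 10 min compound preincubation, NADPH regeneration ran the reaction 60 min at room temperature. Luciferin was read by luminescence, normalized to 57 uM furafylline.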

[4] = NFAT Signaling Pathway (AID 444); settings: Jurkat NFAT-bla M1, carbachol, beta-lactamase ratio, 5 h; at 7.69 µM (top of the series) unless noted;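 further: carbachol stimulus at about its EC50 of 1 µM final; on the % scale 0 is the no-effect control and ±100 the full control effect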
Outline: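 Jurkat cells carrying an NFAT-driven β-lactamase reporter and co-transfected muscarinic M1 receptor were treated with compound plus carbachol (1 uM final, an EC50 level) for 5 h at 37 °C. CCF4 loading followed for 1 h at RT; 460/530 nm ratio gave %activity.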

[5] = Stat Signaling Pathway (AID 446); settings: ME-180 SIE beta-lactamase reporter, IL-6 stimulated, 5 h; at 7.69 µM (top of the series) unless noted;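 further: ME-180 cervical cancer cells given 40 pM IL-6 alongside compound; SIE-controlled beta-lactamase reporter measured as 460/530 nm FRET emission ratio; on the % scale 0 is the no-effect control and ±100 the full control effect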
Outline: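 ME-180 SIE-bla cells; overnight plating; cpd + IL-6 40 pM, 5 h, 37 C; LiveBLAzer 2.5 h RT; 460/530 nm emission ratio. Normalized to 300 pM IL-6 and 125 nM JAK inhibitor controls.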

[6] = molecular target: Glucocorticoid receptor (Homo sapiens) (UniProt P04150); assay: GR-EFC Redistribution (AID 451; calls by dose curve; further: potency means the concentration at half of the fitted maximal effect); settings: CHO-K1 GR-EFC translocation, beta-gal luminescence, 2 h
Outline: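 CHO-K1 cells stably expressing nuclear-localized β-gal enzyme acceptor and GR fused C-terminally to the enzyme donor fragment; ligand-driven nuclear translocation restores β-gal by complementation. Compounds titrated up to 46 uM final, 2 h at 37 °C; luminescence read.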

[7] = molecular target: Mitogen-activated protein kinase 10 (Mus musculus) (UniProt Q61831); assay: JNK3 AlphaScreen Assay (AID 530); settings: JNK3 lysate, c-Jun phosphorylation; series mostly up to 57.1 µM;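 further: kinase came from lysate of stimulated human HepG2 cells; signal reports phosphorylation of biotinylated GST-cJun 1-79 at Ser73 with 10 µM ATP; on the % scale 0 is the no-effect control and ±100 the full control effect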
Outline: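 JNK3 came from HepG2 lysates pre-activated with IL-1beta and TNF-alpha and phosphorylated biotinylated GST-cJun (1-79) at 10 uM ATP, pH 7.6, room temperature. Compounds were titrated. AlphaScreen signal used anti-phospho-cJun (Ser73) antibody.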

[8] = molecular target: 3',5'-cyclic-AMP phosphodiesterase 4B (Homo sapiens) (UniProt Q07343); assay: qHTS Assay for Inhibitors of PDE-IV (AID 607; active means well fitted activation curve with a large enough effect in the main read-out, with a control signal flat, not every such curve was filed as active; further: % of control where 0% means no effect); settings: HEK293 ACTOne CNG channel cells, membrane potential fluorescence; series mostly up to 22.9 µM
Outline: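 ACTOne HEK293 cells carry a modified cAMP-gated CNG channel and express endogenous PDE4; plated 1000 cells/well, compounds up to 22.9 uM final. Membrane-potential dye fluorescence (ex 535/em 590) was read; parental cells received 10 uM forskolin + 100 uM RO 20-1724.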

[9] = qHTS Assay for Lipid Storage Modulators (AID 1519; calls by dose curve); settings: Drosophila S3 cells, BODIPY lipid droplet/cell ratio, laser cytometry, cells loaded with oleic acid; for activity change, negative = inhibition: at 57.5 µM (top of the series)
Outline: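 Cells seeded at 5,000 per well were treated with compounds over a concentration series and loaded with oleic acid (400 uM, as added). Lipid droplet fluorescence (488 nm excitation, 500-530 nm channel) was read by laser-scanning cytometry and normalized to 20 uM Triacsin C.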

[10] = Primary qHTS for small molecule stabilizers of the endoplasmic reticulum resident proteome: Secreted ER Calcium Modulated Protein (SERCaMP) assay (AID 1508630; active means well fitted curve in the direction sought with a large enough effect; an effect the other way counts as inactive or inconclusive; further: on the % scale 0 is the no-effect control and ±100 the full control effect); settings: SH-SY5Y GLuc-SERCaMP (Gaussia luciferase released on ER calcium loss) secretion, thapsigargin, luminescence; series mostly up to 38.4 µM
Outline: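 GLuc-SERCaMP-expressing SH-SY5Y cells, pretreated 16 h with compound, are challenged with thapsigargin to empty ER calcium stores; after 4 h, coelenterazine is added directly to the medium and luminescence is imaged.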

[11] = molecular target: Glucocorticoid receptor (Homo sapiens) (UniProt P04150); assay: GR-GFP Redistribution (AID 450;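 active means compounds whose dose series gives a full or clear partial fitted curve of increased nuclear translocation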; further: potency means the concentration at half of the fitted maximal effect); settings: U2OS GR-GFP nuclear translocation, laser cytometry, 2 h
[12] = molecular target: Cytochrome P450 2C9 (Homo sapiens) (UniProt P11712); assay: qHTS Assay for Inhibitors and Substrates of Cytochrome P450 2C9 (AID 883; active means well fitted curve in the direction sought with a large enough effect; an effect the other way counts as inactive or inconclusive; further: potency means the concentration at half of the fitted maximal effect; nearly all actives have a fitted effect of over 60% in size); settings: recombinant CYP2C9, luciferin-H luminescence, 60 min; series mostly up to 57.1 µM
Outline: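 Human CYP2C9 (10nM) hydroxylated Luciferin-H (100uM, at its KM) to luciferin in 25mM KPO4. Compound was preincubated 10 min at 37C, then NADPH regeneration started a 60 min reaction at 37C. Luminescence was read after detection reagent, normalized to 57uM sulphaphenazole.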

[13] = molecular target: Cytochrome P450 3A4 (Homo sapiens) (UniProt P08684); assay: qHTS Assay for Inhibitors and Substrates of Cytochrome P450 3A4 (AID 884; active means well fitted curve in the direction sought with a large enough effect; an effect the other way counts as inactive or inconclusive; further: potency means the concentration at half of the fitted maximal effect; nearly all actives have a fitted effect of over 50% in size); settings: recombinant CYP3A4, Luciferin-PPXE luminescence; series mostly up to 57.1 µM
Outline: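 20 nM human CYP3A4 with 25 uM Luciferin-PPXE (at KM) in 200 mM KPO4, preincubated 10 min with compound; NADPH regeneration started a 60 min RT reaction. Luciferin detected by luminescence, normalized to 57 uM ketoconazole as full inhibition.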

[14] = molecular target: Cytochrome P450 3A4 (Homo sapiens) (UniProt P08684); assay: qHTS Assay for Activators of Cytochrome P450 3A4 (AID 885; active means well fitted curve in the direction sought with a large enough effect; an effect the other way counts as inactive or inconclusive; further: nearly all actives have a fitted effect of over 65% in size); settings: recombinant CYP3A4, Luciferin-PPXE luminescence, 60 min; series mostly up to 57.1 µM
Outline: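 20nM CYP3A4 + 25uM Luciferin-PPXE (=KM), 200mM KPO4; cpd 10 min RT; NADPH regen, 60 min RT; stop w/ detection buffer, 20 min; luminescence. Normalized to 57 uM ketoconazole.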

[15] = molecular target: Cytochrome P450 2C19 (Homo sapiens) (UniProt P33261); assay: qHTS Assay for Inhibitors and Substrates of Cytochrome P450 2C19 (AID 899; active means well fitted curve in the direction sought with a large enough effect; an effect the other way counts as inactive or inconclusive; further: potency means the concentration at half of the fitted maximal effect; nearly all actives have a fitted effect of over 60% in size); settings: recombinant CYP2C19, luciferin-H EGE luminescence; series mostly up to 57.1 µM
Outline: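 Human CYP2C19 (5nM) with Luciferin-H EGE at 10uM (its KM) in 50mM KPO4 was preincubated with compound for 10 min at 37C. NADPH regeneration started a 60 min 37C reaction. Luciferin was read by luminescence, normalized to 57uM ketoconazole.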

[16] = Confirmation and Secondary Assay for Modulators of Hemoglobin Beta Chain Splicing at IVS2 654 locus (AID 910; active means well fitted curve in the direction sought with a large enough effect; an effect the other way counts as inactive or inconclusive;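 further: per-well total GFP intensity by laser scanning cytometry after 2-day treatment; % of control where 0% means no effect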); settings: HeLa EGFP-654 splicing reporter, GFP fluorescence, 48 h; series mostly up to 38.3 µM
Outline: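 HeLa cells stably carrying EGFP interrupted by mutant beta-globin IVS2-654 intron (CMV-driven) were treated with compound for 2 days at 37C; corrected splicing was scored as total peak GFP intensity per well (488 nm excitation, 500-520 nm emission).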

[17] = Confirmation and Secondary Assay for Modulators of Hemoglobin Beta Chain Splicing at IVS2 705 locus (AID 930; active means well fitted curve in the direction sought with a large enough effect; an effect the other way counts as inactive or inconclusive;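 further: HeLa cells stably expressing the EGFP-705 splicing reporter; GFP fluorescence per well restored by corrected splicing of the IVS2-705 intron in EGFP; % of control where 0% means no effect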); settings: HeLa EGFP-705 splicing reporter, GFP fluorescence, 48 h; series mostly up to 38.3 µM
Outline: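 HeLa IVS2-705 EGFP reporter cells, 500/well, compound 2 d at 37C; correct splicing yields fluorescent EGFP. Control: 500 nM antisense PNA. Read-out: total peak GFP intensity.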

[18] = molecular target: Ubiquitin carboxyl-terminal hydrolase 1 (Homo sapiens) (UniProt O94782); assay: Inhibitors of USP1/UAF1: Pilot qHTS (AID 504865; active means well fitted curve in the direction sought with a large enough effect; an effect the other way counts as inactive or inconclusive;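 further: rhodamine fluorescence freed from ubiquitin-rhodamine substrate followed over time; top concentration of the series differs between compounds; on the % scale 0 is the no-effect control and ±100 the full control effect; nearly all actives have a fitted effect of over 35% in size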); settings: purified USP1/UAF1, Ub-rhodamine cleavage fluorescence; series mostly up to 54.9 µM
Outline: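 USP1/UAF1 complex at 1 nM preincubated 15 min at room temperature with compound, then Ub-Rho substrate added at 150 nM final. Fluorescence (480/540 nm) read kinetically in 50 mM HEPES pH 7.8, 0.5 mM EDTA, 1 mM TCEP, 0.1 mg/ml BSA, 0.01% Tween-20.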

[19] = measured here: cell count channel max response
[20] = measured here: lipid channel max response

Chain of Glucocorticoid receptor (Homo sapiens) (P04150 whole entry, looked up, the tested form may be a part): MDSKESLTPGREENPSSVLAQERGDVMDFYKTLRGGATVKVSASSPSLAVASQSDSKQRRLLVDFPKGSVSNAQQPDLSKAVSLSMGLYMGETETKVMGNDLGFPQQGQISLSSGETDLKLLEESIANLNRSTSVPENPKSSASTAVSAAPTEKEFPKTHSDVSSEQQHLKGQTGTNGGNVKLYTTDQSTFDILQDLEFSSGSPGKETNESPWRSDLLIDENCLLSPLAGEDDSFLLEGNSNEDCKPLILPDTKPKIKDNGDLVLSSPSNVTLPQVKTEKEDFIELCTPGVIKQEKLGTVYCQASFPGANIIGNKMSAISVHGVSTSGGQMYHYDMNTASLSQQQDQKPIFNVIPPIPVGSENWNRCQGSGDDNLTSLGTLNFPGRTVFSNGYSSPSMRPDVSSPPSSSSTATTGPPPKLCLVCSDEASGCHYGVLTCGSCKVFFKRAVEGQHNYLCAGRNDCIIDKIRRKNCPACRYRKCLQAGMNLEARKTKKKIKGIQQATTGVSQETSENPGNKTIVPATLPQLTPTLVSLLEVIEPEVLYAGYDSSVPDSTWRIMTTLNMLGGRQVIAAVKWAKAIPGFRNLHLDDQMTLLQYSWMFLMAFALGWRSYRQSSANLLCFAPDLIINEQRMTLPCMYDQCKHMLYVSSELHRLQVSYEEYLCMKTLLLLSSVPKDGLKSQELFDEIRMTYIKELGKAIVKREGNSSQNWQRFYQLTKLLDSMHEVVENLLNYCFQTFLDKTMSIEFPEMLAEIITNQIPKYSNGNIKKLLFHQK
Chain of Cytochrome P450 1A2 (Homo sapiens) (P05177 whole entry, looked up): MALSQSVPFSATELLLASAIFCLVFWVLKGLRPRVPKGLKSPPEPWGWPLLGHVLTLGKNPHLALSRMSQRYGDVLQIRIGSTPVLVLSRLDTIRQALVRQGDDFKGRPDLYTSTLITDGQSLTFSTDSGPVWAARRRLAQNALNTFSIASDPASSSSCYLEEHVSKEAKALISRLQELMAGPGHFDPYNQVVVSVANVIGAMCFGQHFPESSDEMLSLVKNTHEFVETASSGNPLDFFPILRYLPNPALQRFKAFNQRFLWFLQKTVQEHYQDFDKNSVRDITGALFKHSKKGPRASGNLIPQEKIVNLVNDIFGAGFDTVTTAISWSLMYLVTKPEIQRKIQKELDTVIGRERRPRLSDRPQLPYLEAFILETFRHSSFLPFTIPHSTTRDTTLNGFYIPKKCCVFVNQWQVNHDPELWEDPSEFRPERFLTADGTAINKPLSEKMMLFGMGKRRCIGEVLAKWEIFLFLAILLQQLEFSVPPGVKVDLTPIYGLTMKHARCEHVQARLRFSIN
Chain of Lysosomal acid glucosylceramidase (Homo sapiens) (P04062 whole entry, looked up): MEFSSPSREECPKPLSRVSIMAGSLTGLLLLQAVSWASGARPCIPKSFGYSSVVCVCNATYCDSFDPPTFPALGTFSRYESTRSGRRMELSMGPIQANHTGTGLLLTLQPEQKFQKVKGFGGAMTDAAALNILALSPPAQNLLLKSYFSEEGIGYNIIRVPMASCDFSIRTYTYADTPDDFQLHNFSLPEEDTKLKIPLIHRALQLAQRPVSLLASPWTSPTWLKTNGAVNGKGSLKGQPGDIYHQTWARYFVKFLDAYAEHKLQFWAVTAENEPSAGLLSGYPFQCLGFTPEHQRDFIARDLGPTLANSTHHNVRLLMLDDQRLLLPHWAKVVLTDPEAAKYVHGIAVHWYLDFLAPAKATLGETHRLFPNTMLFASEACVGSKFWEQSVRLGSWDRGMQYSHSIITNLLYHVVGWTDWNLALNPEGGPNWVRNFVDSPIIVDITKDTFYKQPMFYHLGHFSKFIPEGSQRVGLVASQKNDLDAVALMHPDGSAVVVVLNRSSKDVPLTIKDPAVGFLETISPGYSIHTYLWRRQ
Chain of 3',5'-cyclic-AMP phosphodiesterase 4B (Homo sapiens) (Q07343 whole entry, looked up): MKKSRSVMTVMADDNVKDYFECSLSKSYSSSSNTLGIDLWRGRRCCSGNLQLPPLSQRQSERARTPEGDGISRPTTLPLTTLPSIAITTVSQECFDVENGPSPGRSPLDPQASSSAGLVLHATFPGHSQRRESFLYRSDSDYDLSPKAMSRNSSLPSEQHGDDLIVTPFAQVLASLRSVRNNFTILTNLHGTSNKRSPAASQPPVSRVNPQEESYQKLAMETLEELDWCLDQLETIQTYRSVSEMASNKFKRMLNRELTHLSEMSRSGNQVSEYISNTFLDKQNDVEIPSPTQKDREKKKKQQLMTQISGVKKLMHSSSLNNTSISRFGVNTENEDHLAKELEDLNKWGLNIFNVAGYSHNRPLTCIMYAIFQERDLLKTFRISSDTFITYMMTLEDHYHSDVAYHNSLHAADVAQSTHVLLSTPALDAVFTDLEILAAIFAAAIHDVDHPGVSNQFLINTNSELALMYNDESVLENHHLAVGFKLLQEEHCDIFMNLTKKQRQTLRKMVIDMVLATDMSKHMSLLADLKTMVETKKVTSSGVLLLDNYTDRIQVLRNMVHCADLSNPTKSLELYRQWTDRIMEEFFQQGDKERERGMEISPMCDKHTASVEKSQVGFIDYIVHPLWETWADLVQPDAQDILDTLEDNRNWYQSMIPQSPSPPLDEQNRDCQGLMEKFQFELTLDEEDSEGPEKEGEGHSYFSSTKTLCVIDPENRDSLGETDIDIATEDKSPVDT
Chain of Cytochrome P450 3A4 (Homo sapiens) (P08684 whole entry, looked up): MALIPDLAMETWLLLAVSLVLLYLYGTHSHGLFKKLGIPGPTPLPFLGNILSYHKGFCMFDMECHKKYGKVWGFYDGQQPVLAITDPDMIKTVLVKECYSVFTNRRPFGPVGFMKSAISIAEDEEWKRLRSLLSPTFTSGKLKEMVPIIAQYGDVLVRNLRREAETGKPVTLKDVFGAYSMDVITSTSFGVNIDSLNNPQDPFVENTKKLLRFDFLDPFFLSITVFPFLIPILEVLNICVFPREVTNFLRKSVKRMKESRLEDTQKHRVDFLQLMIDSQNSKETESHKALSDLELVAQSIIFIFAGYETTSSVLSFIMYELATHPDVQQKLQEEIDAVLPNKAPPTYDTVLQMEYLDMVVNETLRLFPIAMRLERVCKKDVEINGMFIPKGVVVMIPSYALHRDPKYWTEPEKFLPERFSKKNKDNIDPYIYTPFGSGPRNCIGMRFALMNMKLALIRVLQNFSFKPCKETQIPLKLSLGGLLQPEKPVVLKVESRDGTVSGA
Chain of Ubiquitin carboxyl-terminal hydrolase 1 (Homo sapiens) (O94782 whole entry, looked up): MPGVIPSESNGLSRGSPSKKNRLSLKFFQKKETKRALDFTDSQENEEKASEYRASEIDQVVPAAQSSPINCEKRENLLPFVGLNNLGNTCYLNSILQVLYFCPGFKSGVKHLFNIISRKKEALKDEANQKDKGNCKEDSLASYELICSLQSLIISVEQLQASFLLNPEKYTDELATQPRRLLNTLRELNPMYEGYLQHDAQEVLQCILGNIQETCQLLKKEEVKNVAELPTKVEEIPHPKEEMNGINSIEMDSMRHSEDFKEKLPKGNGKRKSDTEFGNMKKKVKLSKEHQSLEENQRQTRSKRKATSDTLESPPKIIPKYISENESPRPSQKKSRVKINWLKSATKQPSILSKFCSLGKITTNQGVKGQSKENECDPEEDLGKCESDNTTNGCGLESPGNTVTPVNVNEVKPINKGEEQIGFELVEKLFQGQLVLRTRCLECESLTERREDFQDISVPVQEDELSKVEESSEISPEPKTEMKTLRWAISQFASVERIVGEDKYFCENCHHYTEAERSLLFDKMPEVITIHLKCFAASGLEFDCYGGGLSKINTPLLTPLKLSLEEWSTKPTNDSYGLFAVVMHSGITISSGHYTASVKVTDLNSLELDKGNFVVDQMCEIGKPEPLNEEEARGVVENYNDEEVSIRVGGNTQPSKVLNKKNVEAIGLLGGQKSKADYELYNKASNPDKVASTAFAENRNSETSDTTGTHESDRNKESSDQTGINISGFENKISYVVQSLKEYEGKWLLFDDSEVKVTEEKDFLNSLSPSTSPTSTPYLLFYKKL
Chain of Cytochrome P450 2C9 (Homo sapiens) (P11712 whole entry, looked up): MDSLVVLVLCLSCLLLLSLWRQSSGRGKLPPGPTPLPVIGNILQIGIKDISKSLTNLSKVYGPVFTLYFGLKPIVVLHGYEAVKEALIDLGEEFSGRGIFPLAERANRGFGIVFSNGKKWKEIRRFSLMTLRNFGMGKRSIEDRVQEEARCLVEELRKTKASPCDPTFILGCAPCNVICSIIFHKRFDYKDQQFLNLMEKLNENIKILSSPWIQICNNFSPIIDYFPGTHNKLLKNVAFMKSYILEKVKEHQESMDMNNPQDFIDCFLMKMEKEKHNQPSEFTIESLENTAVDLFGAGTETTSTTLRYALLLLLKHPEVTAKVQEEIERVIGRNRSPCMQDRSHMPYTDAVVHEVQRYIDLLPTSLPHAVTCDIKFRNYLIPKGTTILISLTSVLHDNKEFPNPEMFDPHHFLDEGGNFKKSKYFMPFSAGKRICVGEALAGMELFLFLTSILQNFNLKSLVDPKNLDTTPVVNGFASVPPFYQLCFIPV
Chain of Cytochrome P450 2C19 (Homo sapiens) (P33261 whole entry, looked up): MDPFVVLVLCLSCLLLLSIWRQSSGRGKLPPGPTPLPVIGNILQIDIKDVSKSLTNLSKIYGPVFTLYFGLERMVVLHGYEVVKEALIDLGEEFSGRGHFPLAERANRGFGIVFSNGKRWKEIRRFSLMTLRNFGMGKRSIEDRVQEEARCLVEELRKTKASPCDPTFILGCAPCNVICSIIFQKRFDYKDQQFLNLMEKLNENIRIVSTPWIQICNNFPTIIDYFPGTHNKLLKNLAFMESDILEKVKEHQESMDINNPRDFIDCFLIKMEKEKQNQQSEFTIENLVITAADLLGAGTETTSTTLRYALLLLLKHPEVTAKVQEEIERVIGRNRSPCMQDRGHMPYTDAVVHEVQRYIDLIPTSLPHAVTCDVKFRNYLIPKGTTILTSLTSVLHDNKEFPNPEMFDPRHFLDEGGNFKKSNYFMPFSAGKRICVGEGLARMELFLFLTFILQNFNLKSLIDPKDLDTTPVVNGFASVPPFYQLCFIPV

Row | SMILES | Potency [1] | activity change, negative = inhibition [2] | Potency [3] | activity change, negative = inhibition [4] | activity, negative = inhibition [5] | Potency [6] | outcome [7] | Potency [8] | activity change, negative = inhibition [9] | max response [9, 19] | max response [9, 20] | Potency [10] | Potency [11] | Potency [12] | Potency [13] | Potency [14] | Potency [15] | outcome [16] | outcome [17] | Potency [18]
1 | O=S(=O)(c1ccccc1)N1CCC2(CC1)CN(c1ncccn1)C2 | > 11.4 µM (inactive) | -2.52% (inactive) | inactive | 26.7% (inactive) | -1.43% (inactive) | > 46 µM (inactive) | inactive | inactive | 4.75% (inactive) | 14.7% | 20.8% | inactive |  |  |  |  |  |  |  | 
2 | COc1ccccc1CCn1c(=O)c(-c2cc(F)cc(F)c2)nc2cncnc21 | > 11.4 µM (inactive) | -3.28% (inactive) | 1.58 µM (active) | -7.47% (inactive) | 13% (inactive) | > 46 µM (inactive) | inactive |  | 6.22% (inactive) | -2.09% | 2.22% | inactive | > 9.22 µM (inactive) | 1.58 µM (active) | 0.398 µM (active) | inactive | 1.58 µM (active) |  |  | 
3 | CC(C)NC(=O)N1CC[C@@]2(CCCN(S(C)(=O)=O)C2)C1 | > 11.4 µM (inactive) | -5.61% (inactive) | inactive | 0.961% (inactive) | -2.56% (inactive) | > 46 µM (inactive) | inactive |  | 0.109% (inactive) | 4.25% | 3.89% | inactive |  |  |  |  |  |  |  | 
4 | COc1cccc(-c2cncnc2NCc2ccccc2)c1 | > 11.4 µM (inactive) | -17.1% (inactive) | 5.01 µM (active) | 1.11% (inactive) | -9.01% (inactive) |  | inactive | inactive | 9.98% (inactive) | 12.4% | 12.8% | inactive | > 46 µM (inactive) |  | 0.316 µM (active) | inactive |  | inactive | inactive | inactive
5 | O=C(c1cccc(F)c1)N1CCC2(CCCN(c3ncccn3)C2)CC1 | > 11.4 µM (inactive) | 4.38% (inactive) | 25.1 µM (active) | -6.9% (inactive) | -4.43% (inactive) | > 46 µM (inactive) | inactive |  | 3.73% (inactive) | 1% | 9.03% | inactive |  |  |  |  |  |  |  | 
6 | O=C(c1csnn1)N1CCC2(CCCN(Cc3cc(C(F)(F)F)cc(C(F)(F)F)c3)C2)CC1 | > 11.4 µM (inactive) | 10.6% (inactive) | 12.6 µM (active) | 10.5% (inactive) | 3.73% (inactive) | > 46 µM (inactive) | inactive | inactive | -5.5% (inactive) | 21.4% | 17.2% | inactive |  |  |  |  |  |  |  | 
